aSyn rescue: qHTS of alpha-syn Inhibitors | Potency, µM (top dose mostly 46.1 µM), usual class: activators | Yeast expressing alpha-synuclein, growth rescue, BacTiter-Glo, 24 h | 370,000 compounds, 0.14% hits; further: nearly all actives have a fitted effect of over 65% in size
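Rescue of yeast growth: cells expressing toxic alpha-synuclein, induced in galactose at OD600 0.02, incubated with compound 24 h at 30 C. ATP luminescence quantified growth; inhibitors of toxicity appear as activators.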
TDP43 rescue: qHTS of TDP-43 Inhibitors; 410,000 compounds, 1.8% hits; TDP-43 expressing yeast growth rescue, BacTiter-Glo, 24 h; Potency, µM (titrated, usually from 46.1 µM), most hits filed as activators; AID 652104, 2013; further: nearly all actives have a fitted effect of over 50% in size
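Yeast expressing TDP-43 (pregrown in raffinose, seeded at OD600=0.02 in galactose medium) exposed to compounds 24 hr at 30 deg C. Growth read by BacTiter-Glo luminescence; rescue of toxicity appears as increased signal.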
Abeta yeast res: qHTS for compounds that reverse cellular toxicity of Amyloid beta (A-beta) peptide in yeast: Primary Screen | AID 1347071, 2019 | Potency, µM (doses to about 46.1 µM), most hits filed as activators | yeast expressing A-beta42, growth rescue, OD600, 48 h; response scale: 0% DMSO, 100% iron-clioquinol control | 410,000 compounds, 0.063% hits; further: nearly all actives have a fitted effect of over 55% in size
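Growth rescue measured by 600 nm absorbance after 48 h yeast culture at 30 C with compound. Values normalized between DMSO and an equimolar ferric chloride plus clioquinol control.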
Mito fusion yeast: qHTS Assay for Small Molecule Inhibitors of Mitochondrial Division or Activators of Mitochondrial Fusion | Potency, µM (series often up to 46.1 µM), usual class: activators | 320,000 compounds, 0.23% hits | AID 485298, 2010 | S. cerevisiae fusion-defective mutant growth rescue, CellTiterGlo 48 h; further: nearly all actives have a fitted effect of over 45% in size
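Growth-rescue viability read-out: after 48 h at the non-permissive 37C in glycerol/ethanol YPEG, yeast mitochondrial fusion mutants are measured by CellTiterGlo luminescence; compounds (23 nl pinned per well) restoring growth score as division inhibitors or fusion activators.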
FUS suppressor: qHTS for Suppressors of FUS Proteinopathy: Primary screen using FUS-linked yeast assay; S. cerevisiae FUS-expressing, growth rescue, OD600, 24 h; Potency, µM (titrated, usually from 76.6 µM), hits mostly activators; 390,000 compounds, 0.24% hits; AID 1347120, 2019; further: nearly all actives have a fitted effect of over 55% in size
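Restored growth of FUS-toxic S. cerevisiae, read as 600 nm absorbance after 24 h at 30C in galactose medium (starting OD 0.005). Controls CP55940 and DMSO.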
A-T KAP1 phos: qHTS Assay for Identifying a Potential Treatment of Ataxia-Telangiectasia; F2112 A-T fibroblasts, KAP-1 phosphorylation AlphaLISA; neocarzinostatin DNA damage 30 min before lysis; AID 485349, 2010; Potency, µM (doses to about 57.5 µM), actives largely listed as activators; 320,000 compounds, 0.19% hits; further: nearly all actives have a fitted effect of over 45% in size
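ATM-like activity read as KAP-1 phosphorylation via AlphaLISA donor/acceptor antibody pairs after lysis and 6 hr at 25C. Cells were ATM-null patient fibroblasts (F2112, hTERT), dosed 60 min, then exposed to the DSB inducer NCS for 30 min.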
A number is an active result; . = inactive; ? = inconclusive; / = not tested or not shown; ! = repeats disagree; [ ] = another dose, or the depositor's remark. A selection: hits, their analogues and other compounds. The true share with any hit is near 2.4%. The call rests on the fitted dose curve; in most records, active means well fitted curve in the direction sought with a large enough effect; inconclusive means small, poorly fitted or top-dose-only effect, or another doubt; inactive means no such curve, though single readings can be large; an effect the other way counts as inactive or inconclusive.

SMILES | aSyn rescue | TDP43 rescue | Abeta yeast res | Mito fusion yeast | FUS suppressor | A-T KAP1 phos
O=C(C#Cc1ccccc1)c1ccc([N+](=O)[O-])cc1 | . | 11.2µM | . | . | . | .
Cc1ccc(-c2nc3cnccn3c2Nc2ccccc2)o1 | 20µM | 35µM | . | . | . | .
Cc1ccc(N2C(=O)NC(NS(=O)(=O)c3ccc(Cl)cc3)(C(F)(F)F)C2=O)cc1C (stereo not drawn) | / | . | . | / | . | /
O=C(NCc1cccs1)c1cc(-c2ccccc2)nc2ccccc12 | . | . | . | ? | / | .
COc1ccc(CNc2oc(COc3ccc(Cl)cc3)nc2C#N)cc1 | . | ? | . | ? | / | .
Cc1ccc(C)c(CNC(=O)c2sc3ncnc(N(C)C4CCCCC4)c3c2C)c1 | / | 22µM | . | / | . | /
Cc1noc(/C=C/c2nn(C)cc2Cl)c1[N+](=O)[O-] | . | 13µM | . | . | . | .
Fc1ccc(-c2nc3ccc(Br)cn3c2Cc2ccccc2)cc1 | . | 35µM | . | / | . | /
S=c1[nH]c2cc(-c3ccccc3)ccc2o1 | . | ? | . | 16µM | . | .
CC(C)CC(N)c1csc(NC(=O)NCCc2ccccc2)n1 (stereo not drawn) | . | . | . | / | . | /
O=C(/C=C/c1cccc([N+](=O)[O-])c1)N1CCN(c2ccccc2F)CC1 | . | ? | . | . | / | .
N#CCC[C@H]1CC[C@]2(CCCN(S(=O)(=O)c3ccccc3)C2)O1 | / | / | / | / | . | /
O=C(O)c1cc2cc(Oc3ccccc3)ccc2[nH]1 | . | 18µM | . | . | . | .
CC(=O)Oc1ccc(CN2C(=O)C(CCc3ccccc3)ON=C2c2cnccn2)cc1 (stereo not drawn) | . | 14.1µM | . | / | . | /
Cc1cc(C)c(/C=C(\C#N)C(N)=S)c(C)c1 | . | 11.2µM | . | / | . | .
Cc1cccc(-c2noc(CN(C(C)C)S(=O)(=O)c3ccc(Br)cc3)n2)c1 | / | . | . | / | . | /
O=C(NC1CCC1)c1ccc(C#Cc2cccc(F)c2)cn1 | / | / | / | / | . | /
C=CCn1c(COc2ccccc2)nc2ccccc21 | . | .[1.82 µM] | 20µM | . | . | .
O=C(NCCc1ccccc1)c1nn(-c2ccccc2Cl)nc1CO | / | 35µM | . | / | . | /
O=C(O)Cn1nc(-c2ccccc2)cc1-c1ccccc1 | . | . | . | . | . | .
CCCCCCCCN1C(=O)[C@H](CC(=O)NCc2ccc(OC)c(OC)c2)C[C@@]2(C(=O)OC)CC(C)(C)CC=C12 | ? | 22µM | . | / | ? | /
CCO[C@H]1OC(C(=O)Nc2ccccc2)=C[C@@H](c2ccc(C(F)(F)F)cc2)[C@@H]1CCCO | ? | 35µM | . | . | . | .
CCOc1ccc(C(=O)N2CCC(c3noc(-c4ccc(S(=O)(=O)N5CCCC5)cc4)n3)CC2)cc1 | / | . | . | / | 16µM | /
COc1ccc2c(c1)C(C)CC(C)(C)N2C(=O)CSc1ncn[nH]1 (stereo not drawn) | . | . | . | . | . | 20µM
CC(=O)N1N=C(c2ccccc2)CC1c1ccc(F)cc1 (stereo not drawn) | . | . | . | . | . | .
SMILES | aSyn rescue | TDP43 rescue | Abeta yeast res | Mito fusion yeast | FUS suppressor | A-T KAP1 phos
Cc1nnc(SCc2ccc(C(=O)Nc3cc(Cl)ccc3C)cc2)s1 | . | 10µM | . | ? | . | .
COc1ccccc1NC(=O)c1cc2ccc3cccnc3c2[nH]1 | / | 14µM | . | / | ? | /
COc1cc(/C=C2\C(=O)ON=C2c2ccc(Cl)cc2)ccc1O | . | ? | . | / | ? | /
N#Cc1cn(-c2ccccc2)nc1-c1ccco1 | / | 8.9µM | . | . | . | .
C=CCN1[C@H](C)COc2cccc(F)c2S1(=O)=O | / | / | / | / | . | /
CSCCCNC(=O)c1oc(=O)c2ccccc2c1-c1ccc(C)cc1 | / | / | / | / | . | /
CCOC(=O)c1c(C)[nH]c(CCC(=O)NCc2ccc(CC)cc2)c1C | / | . | . | / | . | /
Oc1ccccc1Cc1c(O)ccc2ccccc12 | . | 15.8µM | . | . | . | .
CCCC(C)NC(=O)c1ccc(OCc2ccc(Cl)cc2)c(OC)c1 (stereo not drawn) | . | 22µM | . | . | . | .
Cc1ccc(N2CC(NC(=O)c3ccc(S(=O)(=O)N(C)C)cc3)CC2=O)cc1C (stereo not drawn) | / | . | . | / | . | /
CCC(=O)N1CCc2cc(S(=O)(=O)NC(Cc3ccccc3)C(=O)NCc3cccc(OC)c3)ccc21 (stereo not drawn) | / | . | . | / | ? | /
COc1ccc(NC(=O)c2nn(C)c3c2CSc2ccc(C)cc2-3)cc1OC | / | 22.4µM | . | / | . | /
Cc1cccc(N2CCN(C(=O)c3cccc(S(=O)(=O)N4CCCCC4)c3)CC2)c1C | . | 7.08µM | . | / | . | .
N#Cc1cn(-c2ccccc2)nc1-c1ccc2c(c1)OCCO2 | . | . | . | . | . | .
Cc1ccc(NC(=O)c2ccc(CSc3nnc(C)s3)cc2)c(C)c1 | . | . | . | . | . | .
Cc1ccc(NC(=O)/C(C#N)=C/c2cc(C)n(-c3ccc(Br)cc3)c2C)cc1C | / | 3.98µM | . | / | ? | /
Cc1ccc(C2CC(c3ccc(Cl)cc3)=NNC2=O)cc1 (stereo not drawn) | . | 22µM | .[9.22 µM] | . | . | .
Brc1ccc(-c2nc3ccc(Br)cn3c2Cc2ccccc2)cc1 | . | . | . | / | . | /
CC(=O)c1cc(-c2ccc(Cl)c(C(F)(F)F)c2)c(=O)n2c1CCC2 | / | / | / | / | . | /
O=S1(=O)c2c(cccc2N2CCC[C@H]2CO)O[C@@H]2CCN1C2 | / | / | / | / | . | /
O=C(NCc1ccco1)c1noc2c1CCCC2 | . | . | . | . | . | .
CCn1c2ccccc2c2cc(/C=C(/C#N)C(N)=S)ccc21 | . | 31.6µM | . | / | / | /
CC(=O)Nc1ccc(NC(=O)c2ccc(-c3c(C)noc3C)c3ccoc23)cc1 | . | . | . | / | . | /
Cc1ccc(NC(=O)Cn2cc(S(=O)(=O)N3CCCC3)c(S(=O)(=O)N3CCCC3)c2)c(C)c1 | / | . | . | / | . | /
COc1ccc(Cl)cc1NC(=O)CN(C)CC(=O)Nc1ccc(Br)cc1 | . | 22.4µM | . | . | . | .
O=C(NC1(C(F)(F)F)C(=O)Nc2c1c(=O)[nH]c(=O)n2-c1ccc(F)cc1)c1ccccc1 (stereo not drawn) | / | . | . | / | . | /
COC(=O)[C@@]12CCCN1[C@H](c1ccc(-c3ccccc3)cc1)[C@H]1C(=O)N(C)C(=O)[C@H]12 | . | . | . | . | . | ?
COc1ccc(NC(=S)N2CCC3CC2c2c(Cl)cccc23)c(OC)c1 (stereo not drawn) | . | 14µM | . | / | . | /
